Results published in PubChem BioAssay (NCATS).
Inconclusive results are not listed. Activity calls are given as the source filed them. Calls follow the shape of the dose curve; as a rule, active = well fitted curve in the direction sought with a large enough effect; inconclusive = small, poorly fitted or top-dose-only effect, or another doubt; inactive = no such curve, though single readings can be large; an effect the other way counts as inactive or inconclusive.

What was measured:
C2A = assay: qHTS profiling for inhibitors of Plasmodium falciparum proliferation (AID 504749); also: nearly all actives have a fitted effect of over 60% in size; also: potency is read from the fitted curve at half-maximal effect; conditions: P. falciparum in erythrocytes, SYBR Green DNA, 72 h; series mostly up to 28.7 µM
Summary of the method: (§1)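 SYBR Green fluorescence (ex 485 nm, em 535 nm) reports parasite DNA after 72 h compound exposure of infected red cells at 0.3% parasitemia, 2.5% hematocrit; signal normalized to 0.29 uM artemisinin and vehicle wells.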

CP217 = assay: as above; conditions: P. falciparum in erythrocytes, SYBR Green DNA, 72 h; series mostly up to 28.7 µM
Summary of the method: as §1

CP237 = assay: as above; conditions: P. falciparum in erythrocytes, SYBR Green DNA, 72 h; series mostly up to 28.7 µM
Summary of the method: as §1

CP266 = assay: as above; conditions: P. falciparum in erythrocytes, SYBR Green DNA, 72 h; series mostly up to 28.7 µM
Summary of the method: as §1

CP269 = assay: as above; conditions: P. falciparum in erythrocytes, SYBR Green DNA, 72 h; series mostly up to 28.7 µM
Summary of the method: as §1

DFO2036 = assay: as above; conditions: P. falciparum in erythrocytes, SYBR Green DNA, 72 h; series mostly up to 28.7 µM
Summary of the method: as §1

Dd2 = assay: as above; conditions: P. falciparum in erythrocytes, SYBR Green DNA, 72 h; series mostly up to 28.7 µM
Summary of the method: as §1

ECU = assay: as above; conditions: P. falciparum in erythrocytes, SYBR Green DNA, 72 h; series mostly up to 28.7 µM
Summary of the method: as §1

FAB9 = assay: as above; conditions: P. falciparum in erythrocytes, SYBR Green DNA, 72 h; series mostly up to 28.7 µM
Summary of the method: as §1

GB4 = assay: as above; conditions: P. falciparum in erythrocytes, SYBR Green DNA, 72 h; series mostly up to 28.7 µM
Summary of the method: as §1

HB3 = assay: as above; conditions: P. falciparum in erythrocytes, SYBR Green DNA, 72 h; series mostly up to 28.7 µM
Summary of the method: as §1

N140 = assay: as above; conditions: P. falciparum in erythrocytes, SYBR Green DNA, 72 h; series mostly up to 28.7 µM
Summary of the method: as §1

P93_24 = assay: as above; conditions: P. falciparum in erythrocytes, SYBR Green DNA, 72 h; series mostly up to 28.7 µM
Summary of the method: as §1

P94_40 = assay: as above; conditions: P. falciparum in erythrocytes, SYBR Green DNA, 72 h; series mostly up to 28.7 µM
Summary of the method: as §1

PC49 = assay: as above; conditions: P. falciparum in erythrocytes, SYBR Green DNA, 72 h; series mostly up to 28.7 µM
Summary of the method: as §1

SC27B = assay: as above; conditions: P. falciparum in erythrocytes, SYBR Green DNA, 72 h; series mostly up to 28.7 µM
Summary of the method: as §1

TAB109 = assay: as above; conditions: P. falciparum in erythrocytes, SYBR Green DNA, 72 h; series mostly up to 28.7 µM
Summary of the method: as §1

TAB113 = assay: as above; conditions: P. falciparum in erythrocytes, SYBR Green DNA, 72 h; series mostly up to 28.7 µM
Summary of the method: as §1

W2 = assay: as above; conditions: P. falciparum in erythrocytes, SYBR Green DNA, 72 h; series mostly up to 28.7 µM
Summary of the method: as §1

[1] = Cell Viability - LYMP2-015 (AID 971);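 also: cells exposed to compound for 24 h; nearly all actives have a fitted effect of over 55% in size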
Summary of the method: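 qHTS cytotoxicity: 2500 cells/well, 5 hr 37 C, compound 24 hr 37 C, CellTiter-Glo 30 min RT, luminescence. Loss of ATP = toxicity; AC50 via standard Hill fit.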

Measured: Potency

CO/N=C(/C(=O)N[C@@H]1C(=O)N2C(C(=O)O)=CCS[C@H]12)c1csc(N)n1
not listed: [1]
inactive: all other assays above

COC(=O)c1ccc(C=O)cc1
inactive: [1]

COCC(=O)O
inactive: [1]

C/C=C\c1ccc(OC)cc1
inactive: all assays above

Cc1ccc([N+](=O)[O-])cc1N
inactive: [1]

COC(=O)c1ccc(C)cc1
inactive: [1]

CC(C)(CO)C(O)C(=O)NCCCC(=O)O (stereo unspecified)
inactive: FAB9 | GB4 | HB3 | PC49 | TAB113
active: CP269 16.9 µM

CN1CC[C@H](CN2c3ccccc3Sc3ccccc32)C1
inactive: CP266
active: C2A 10 µM | CP217 11.2 µM | CP237 6.31 µM | CP269 15.1 µM | DFO2036 12.6 µM | Dd2 3.55 µM | ECU 11.2 µM | GB4 13.5 µM | N140 11.2 µM | P93_24 7.08 µM | P94_40 8.91 µM | SC27B 11.2 µM | TAB109 11.2 µM | W2 1.9 µM

NC1=NC(S)C2N=CN=C2N1 (stereo unspecified)
not listed: [1]
inactive: all other assays above

S=C1NC=NC2N=CNC12 (stereo unspecified)
active: CP266 10.7 µM
not listed: CP269 | GB4 | [1]
inactive: all other assays above

Cc1ccc([N+](=O)[O-])c(C)c1
inactive: [1]

CCCCCCCCCCCCCCC1CO1 (stereo unspecified)
inactive: [1]

CN(C)CCCCCCN(C)C
not listed: [1]
inactive: all other assays above

O=C(O)CC(C(=O)O)C(CC(=O)O)C(=O)O (stereo unspecified)
inactive: [1]

C1OCOCO1
not listed: [1]
inactive: all other assays above
